Shown is part of a subset that was picked to be rich in hits.
Dicer processing – inhibitors of Dicer pre-microRNA processing, primary screen, biochemical, cat-ELCCA, chemiluminescence; cat-ELCCA pre-miR-21 Dicer processing; active compounds read high; z-score at 25 µM; actives 6% (n = 47,000); AID 1347074, 2019; in the data active = z-score above about 3, passing the limit was not always enough;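 also: plate controls were vehicle for no effect and no enzyme for full effect; higher signal means more uncleaved substrate so more Dicer inhibition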
The depositor's hits bear a star.

SMILES	Dicer processing
CN(C)C(=O)c1c(NC(=O)c2ccccc2)sc2c1CCCC2	-0.15
O=c1oc(-c2ccccc2)nc2sc3c(c12)CCCCC3	3.1*
CCOC(=O)C(O)(c1ccc(NC(=O)Nc2cccc(Cl)c2)c(C)c1)C(F)(F)F (centres undefined)	2.2
Brc1cccc(CSc2ncnc3nc[nH]c23)c1	-0.24
CCOC(=O)C(C)NC(=O)C1CCC(c2ccc(Cl)cc2)CC1 (centres undefined)	2.1
O=C(Cn1nnc(-c2cc(Cl)cc(Cl)c2)n1)c1ccc2ccccc2c1	-0.53
CCOC(=O)CC(=O)CSc1nc(N)c2c3c(sc2n1)CCCC3	5.5*
CCCCCSc1nnc(N)s1	4.6*
COc1ccc(N2C(=O)CCC2=O)cc1	-0.74
COc1ccc(Cl)cc1NC(=O)C(=O)NCC1CCCO1 (centres undefined)	-0.43
CCOC(=O)CN1C(=O)N(CC(=O)c2ccccc2)C(c2ccccc2)(c2ccccc2)C1=O	-0.93
CCOc1ccc(/C(O)=C2/C(=O)C(=O)N(CCCN(C)C)C23C(=O)N(CC)c2ccccc23)cc1 (centres undefined)	-0.29
CNc1ccccc1C(=O)NCc1cccs1	-0.62
Cc1csc(Cn2nc(CC(=O)N/N=C/c3ccccc3)c3ccccc3c2=O)n1	-0.36
Cc1nc2sc3c(NC4CCCCC4)ncnc3c2c2c1COC(C)(C)C2	-0.27
O=c1[nH]nc2c(-c3ccccc3)c(-c3ccccc3)c(-c3ccccc3)nn12	-4.2
CCc1ccc(CNCc2ccc3c(c2)OCO3)cc1	1.6
CC(C)OC(=O)C(C)Oc1ccc2c(=O)c(-c3ccccc3)coc2c1 (centres undefined)	-0.06
S=c1c2ccccc2[nH]c2ccccc12	-5.3
Cn1c(=O)c2c(nc(OCc3ccccc3Cl)n2Cc2ccc(Cl)cc2)n(C)c1=O	-0.14
COc1ccccc1C1Nc2ccccc2-c2cc(C)nn21 (centres undefined)	0.8
C=CCNC(=S)NNC(=O)CN1c2ccccc2Sc2ccccc21	2
COc1ccc(C2Oc3c(OC)cccc3C3CC(c4cc(OC)ccc4O)=NN32)cc1 (centres undefined)	0.44
CCN1C(=O)C2(/C(=C(/O)c3ccc(F)cc3)C(=O)C(=O)N2CCCN2CCOCC2)c2ccccc21 (centres undefined)	2.4
CCOCCOC(=O)C1=C(C)NC2=C(C(=O)CC(c3cccs3)C2)C1c1cccc(O)c1 (centres undefined)	3.4*
SMILES	Dicer processing
Cn1c(SCc2ccc(-c3csnn3)cc2)nnc1C(F)(F)F	-1.1
CCSc1nc2c(c(=O)n(C)c(=O)n2C)n1Cc1ccccc1C	-0.76
CCCCN1C(=O)C2(/C(=C(/O)c3ccc(F)cc3)C(=O)C(=O)N2CCCN(C)C)c2ccccc21 (centres undefined)	1.2
COc1ccc2c(c1)C(C)CC(C)(C)N2C(=O)CSc1nccc(C)n1 (centres undefined)	0.22
COc1cccc(C2N3CCCN2CC3)c1OCc1ccccc1 (centres undefined)	-0.03
COc1ccc(OC(=O)c2cc3ccccc3o2)cc1	4.7*
Cc1onc(-c2c(F)cccc2Cl)c1C(=O)NC(=S)NC1CC(C)CC(C)(C)C1 (centres undefined)	-0.27
CCOC(=O)c1sc2sc(C(=O)OCC)c(C)c2c1C	8.1
Cc1ccccc1-n1c(N)cc(=O)n(Cc2ccco2)c1=O	1.4
CC(=O)NNC(=O)CNC(=O)c1cc(C)cs1	0.57
COc1cc(C2/C(=C(/O)c3ccc(C)cc3)C(=O)C(=O)N2CC(C)O)ccc1O (centres undefined)	-1.2
COc1ccccc1CNc1ncc(-c2cccc(Br)c2)n1C	-0.18
O=S(=O)(Cc1ccccc1)C1CCCCC1O (centres undefined)	3.1*
COC(=O)C1=C(C)NC2=C(C(=O)CC(c3ccc(Cl)cc3)C2)C1c1ccc(OC)cc1OC (centres undefined)	0.01
Cn1c(CSc2ccnc3cc(Cl)ccc23)nnc1SCC(=O)N1CCOCC1	1.4
CN(C)c1ccc(NC(=O)CC2Sc3ccccc3NC2=O)cc1 (centres undefined)	-0.08
CCCn1c(Nc2nc3ccccc3n2C)nc2ccccc21	4.9*
COc1ccc(Cl)cc1N=C1NC(=O)C(CC(=O)Nc2ccc(OC(F)(F)F)cc2)S1 (centres undefined)	-0.34
Cc1ccc(S(=O)(=O)n2nc(C)cc2C)cc1	0.88
CCOC(=O)c1sc(SC)c(C(C)O)c1C (centres undefined)	3.9*
Cc1c(Cl)c([N+](=O)[O-])nn1CC(=O)Nc1c(F)cc(F)cc1Br	-0.5
COc1ccccc1N1CCN(S(=O)(=O)c2ccc3[nH]c(=O)[nH]c3c2)CC1	3*
Clc1ccccc1-n1ncnc1-c1cccc(Br)c1	0.33
Cc1noc(C)c1NC(=O)NCC1CCN(S(=O)(=O)c2ccccc2)CC1	0.89
CC(=O)Nc1cc(C)c(NS(=O)(=O)c2ccc(C)cc2)c(C)c1	-1.1
SMILES	Dicer processing
C(=C\c1ccc2c(c1)OCO2)/C1=NN(c2ccccc2)C(c2ccc3c(c2)OCO3)C1 (centres undefined)	0.21
COc1ccc(C2CC(=O)C3=C(C2)Nc2ncnn2C3c2ccccc2)cc1 (centres undefined)	2.9
CO[C@H]1O[C@@H](COC(=O)c2ccccc2)[C@H](OC(=O)c2ccccc2)[C@H]1OC(=O)c1ccccc1	-0.08
O=C(CSc1nncn1-c1ccc(C(F)(F)F)cc1)c1cc2ccccc2o1	0.19
CCN1C(=O)N(CC)C2C1N(CC)C(=O)N2CC (centres undefined)	0.37
COC(=O)CC1(C(=O)OC)Oc2ccc(Br)cc2C(=O)N1c1ccc(F)c(Cl)c1 (centres undefined)	44
C#CC(C)(C)NC(=O)c1ccc(-c2ccc(CC)cc2)cc1	1.7
Cc1[nH]n(-c2ccccc2)c(=O)c1C(c1cccnc1)c1c(C)[nH]n(-c2ccccc2)c1=O	-1.9
CCOC(=O)/C(C#N)=C/N1CCN(c2ccc([N+](=O)[O-])cn2)CC1	-2.3
COc1ccc(-c2nnc(Nc3cccc(O)c3)c3ccccc23)cc1	3.9*
CCCCCOC(=O)C1=C(C)NC2=C(C(=O)CCC2)C1c1cccc(Br)c1 (centres undefined)	-0.42
Cc1ccc(N=C(C#N)C2=C(O)c3ccccc3C2=O)cc1F	-0.88
COC(=O)c1sccc1-c1ccc(/C(C)=N\NC(=S)Nc2ccc(Cl)cc2Cl)o1	2.1
O=C1C=C(NCc2ccco2)CC(c2ccccc2)C1 (centres undefined)	1.2
CCCCc1ccc(C(=O)CCC(=O)O)cc1	-0.58
O=C(C1COc2ccccc2O1)N1CCCC1 (centres undefined)	1.1
Cc1cc(C(=O)Nc2ccccc2)oc(=O)c1	-2.2
CNC(=S)N/N=C/c1ccc(Cl)c(Cl)c1	0.07
COc1ccc(-c2nnc(SCCC(=O)O)n2C)cc1	0.07
Cn1ncc2c(NNS(=O)(=O)c3ccc(Cl)cc3)ncnc21	0.88
O=c1c([N+](=O)[O-])c[nH]n(-c2ccccc2)c1=O	4.4*
O=[N+]([O-])c1ccc(N2CCCCCCC2)cc1	1.5
CC1CCc2c(sc3nnn(CC(=O)Nc4ccc(Br)cc4)c(=O)c23)C1 (centres undefined)	-1.1
Cc1cccn2cc(-c3ccc(NS(=O)(=O)c4ccc(Cl)cc4)cc3)nc12	6*
Cc1cc(-c2nn(C)c(=O)c3ccccc23)cc(C)c1OCC(=O)NNC(=O)Nc1ccccc1	-0.16
c1ccc2[nH]c(CN3CCN(c4ncnc5sc6c(c45)CCCC6)CC3)nc2c1	-0.71
N/C(=N\C(=S)Nc1ccc(Cl)c(Cl)c1)c1ccccc1	5.4*
